Results on 38 molecules are retold here after PubChem BioAssay (NCATS).

Each structure is given as a SMILES string. “And” between values parts separate entries of the source, which are not always exact repeats. Equal entries are not always repeated. Results filed as inconclusive are left out. Unmarked numbers belong to inactive results. The source made the active and inactive calls. The call rests on the fitted dose curve; in most records, active means well fitted curve in the direction sought with a large enough effect in the repeat runs; inconclusive means weak or mixed curves; inactive means no such curve, though single readings can be large; an effect the other way counts as inactive or inconclusive.
Further: nearly all actives have a fitted effect of over 55% in size.
On the % scale 0 is the no-effect control and ±100 the full control effect; potency means the concentration at half of the fitted maximal effect.

Chain of Cytochrome P450 2C9 (Homo sapiens) (P11712 whole entry, looked up): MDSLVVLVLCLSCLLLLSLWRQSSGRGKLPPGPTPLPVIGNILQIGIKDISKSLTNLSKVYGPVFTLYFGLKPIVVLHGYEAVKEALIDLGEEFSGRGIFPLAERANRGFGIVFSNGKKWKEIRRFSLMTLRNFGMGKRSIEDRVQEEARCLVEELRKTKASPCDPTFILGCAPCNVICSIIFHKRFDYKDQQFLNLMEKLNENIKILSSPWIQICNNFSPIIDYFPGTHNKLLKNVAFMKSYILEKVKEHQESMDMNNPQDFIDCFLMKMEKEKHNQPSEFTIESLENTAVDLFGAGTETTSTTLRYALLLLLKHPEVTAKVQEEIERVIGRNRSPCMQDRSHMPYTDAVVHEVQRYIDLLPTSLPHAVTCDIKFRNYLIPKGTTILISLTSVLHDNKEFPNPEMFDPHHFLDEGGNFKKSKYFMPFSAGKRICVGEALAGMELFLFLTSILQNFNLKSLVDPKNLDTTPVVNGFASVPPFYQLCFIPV
Chain of Cytochrome P450 2D6 (Homo sapiens) (P10635 whole entry, looked up): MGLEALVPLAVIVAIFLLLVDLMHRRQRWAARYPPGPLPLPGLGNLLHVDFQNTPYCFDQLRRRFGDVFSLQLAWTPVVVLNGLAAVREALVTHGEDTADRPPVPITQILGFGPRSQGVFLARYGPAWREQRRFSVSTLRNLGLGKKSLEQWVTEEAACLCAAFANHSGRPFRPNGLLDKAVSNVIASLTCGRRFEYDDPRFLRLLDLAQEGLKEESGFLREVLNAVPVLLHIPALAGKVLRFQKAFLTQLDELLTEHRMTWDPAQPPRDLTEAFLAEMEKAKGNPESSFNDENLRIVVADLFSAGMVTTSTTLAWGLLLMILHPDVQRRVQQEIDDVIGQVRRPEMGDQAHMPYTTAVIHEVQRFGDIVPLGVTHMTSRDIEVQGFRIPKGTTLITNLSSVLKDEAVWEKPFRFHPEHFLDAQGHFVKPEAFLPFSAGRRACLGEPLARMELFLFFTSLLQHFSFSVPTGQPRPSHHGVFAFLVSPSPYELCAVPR

For the first assay, the target named is Cytochrome P450 2D6 (Homo sapiens) (UniProt P10635). Description: Cytochrome P450 family 2 subfamily D member 6 (CYP2D6) small molecule antagonists: luciferase biochemical (cell-free) qHTS assay (AID 1645840). As to conditions: P450-Glo CYP2D6 enzyme, luciferin luminescence, 1 h; series mostly up to 57.4 µM; activity change, negative = inhibition: at the top concentration. Summed up:
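P450-Glo CYP2D6 system: proluciferin substrate converted by enzyme to luciferin, read by luminescence proportional to activity. Enzyme-substrate mix with compound 10 min at room temperature, then NADPH regeneration 1 h before detection reagent.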
On the technique in general: Quantitative high-throughput screening tests each substance at several concentrations.
As to `COc1cc2nccc(Oc3ccc(NC(=O)NC4CC4)c(Cl)c3)c2cc1C(N)=O`, the “activity change, negative = inhibition” value is -17.1%.

As to `Cn1cnc([N+](=O)[O-])c1Sc1ncnc2nc[nH]c12`, the Potency result is “inactive”.

As for `CCCc1nn(C)c2c(=O)[nH]c(-c3cc(S(=O)(=O)N4CCN(C)CC4)ccc3OCC)nc12`, the Potency result was “inactive”.

In the case of `CN(C(=O)c1ccc(F)cc1C(F)(F)F)C1CCN(c2nnc(-c3ccnn3C)c3ccccc23)CC1`, the “activity change, negative = inhibition” value is -21%.

With `CC(C)(C)NCC(O)c1ccc(O)c(CO)c1` (stereo unspecified), the “activity change, negative = inhibition” value was 1.93%.

Regarding `O=c1[nH]cnc2[nH]ncc12`, the “activity change, negative = inhibition” value was -0.633%.

With `CCOc1cc(C(=O)Nc2ccc(Cl)c(-c3nc4ccccc4[nH]3)c2)cc(OCC)c1OCC`, the “activity change, negative = inhibition” value is 8.87%.

For `OC[C@H](Cc1ccccc1)Nc1nc(Oc2ccc3c(c2)CCC3)nc2c1ncn2Cc1ccc(-c2ccccc2)cc1`, the “activity change, negative = inhibition” value is -0.0402%.

In the case of `C#Cc1cccc(Nc2ncnc3cc(OCCOC)c(OCCOC)cc23)c1`, the “activity change, negative = inhibition” value was 5.49%.

`S=C(NCc1ccc2c(c1)OCO2)N1CCN(c2ncnc3c2oc2ccccc23)CC1`: the Potency is 4.77 µM (active).

`O=C1CCC(N2C(=O)c3ccccc3C2=O)C(=O)N1` (stereo unspecified): the Potency is 15.5 µM (active).

As for `CC(c1cc2ccccc2s1)N(O)C(N)=O` (stereo unspecified), the “activity change, negative = inhibition” value was 1.35%.

On to `COc1ccc([C@@H]2CC(=O)c3c(O)cc(O[C@@H]4O[C@H](CO[C@@H]5O[C@@H](C)[C@H](O)[C@@H](O)[C@@H]5O)[C@@H](O)[C@H](O)[C@@H]4O)cc3O2)cc1O`, for which the “activity change, negative = inhibition” value was 8.52%.

As for `CC(=O)Oc1ccccc1C(=O)O`, the Potency was 15.5 µM (active).

With `OC(CCN1CCCCC1)(c1ccccc1)C1CC2C=CC1C2` (stereo unspecified), the Potency was 1.23 µM (active).

Take `Clc1ccc(Nc2nnc(Cc3ccncc3)c3ccccc23)cc1`: the Potency was 0.0174 µM (active).

On to `CNC[C@H](O)c1cccc(O)c1`, for which the “activity change, negative = inhibition” value is 19%.

As for `CCc1cncnc1N1CCN(Cc2nc3ccc(C(F)(F)F)cc3[nH]2)CC1`, the Potency was 0.107 µM (active).

As for `c1ccc([C@H]2CN3CCSC3=N2)cc1`, the Potency is 30.9 µM (active).

For the molecule `O=C1CCc2cc(OCCCCc3nnnn3C3CCCCC3)ccc2N1`, the “activity change, negative = inhibition” value is 5.54%.

Turning to `CC(C)NCC(O)COc1ccc(COCCOC(C)C)cc1` (stereo unspecified), the “activity change, negative = inhibition” value was 2.25%.

Regarding `CC(C[N+](C)(C)C)OC(N)=O` (stereo unspecified), the “activity change, negative = inhibition” value is 13.6%.

On to `CCCC(CCC)C(=O)O`, for which the Potency result was “inactive”.

Turning to `CN(C)C(=O)c1ccc(S(=O)(=O)c2ccc(NC(=O)[C@@](C)(O)C(F)(F)F)c(Cl)c2)cc1`, the “activity change, negative = inhibition” value was -21.7%.

In the case of `N=c1nc(N2CCCCC2)cc(N)n1O`, the Potency is 7.76 µM (active).

As for `CCn1cc(C(=O)O)c(=O)c2cc(F)c(N3CCNC(C)C3)c(F)c21` (stereo unspecified), the “activity change, negative = inhibition” value is 7.38%.

`Nc1nc2c(ncn2COCCO)c(=O)[nH]1`: the “activity change, negative = inhibition” value is -1%.

Take `N[C@@H]1CONC1=O`: the “activity change, negative = inhibition” value is -17.1%.

As to `CCOC(=O)C1=C[C@]2(CC)CCCN3CCc4c(n1c1ccccc41)[C@@H]32`, the Potency is 4.9 µM (active).

On to `NC(=O)c1cnccn1`, for which the “activity change, negative = inhibition” value is 3.68%.

As to `NC(N)=NC(=O)c1nc(Cl)c(N)nc1N`, the “activity change, negative = inhibition” value was -5.74%.

On to `NCCc1ccc(O)c(O)c1`, for which the “activity change, negative = inhibition” value was 5.06%.

For `OC(CN1CCC(Cc2ccc(F)cc2)CC1)c1ccc(Cl)cc1` (stereo unspecified), the Potency was 15.5 nM (active) and 53.5 nM (active).

`Cc1ccc2c(c1)C(=O)[C@@]1(O)CCN(c3ccccc3)C1=N2`: the “activity change, negative = inhibition” value was -21.3%.

In the case of `C[C@]12CCC(=O)C=C1CC[C@@H]1[C@@H]2[C@@H](O)C[C@@]2(C)[C@H]1CC[C@]2(O)C(=O)CO`, the “activity change, negative = inhibition” value is 16.4%.

As for `Cc1ccc(N(CC2=NCCN2)c2cccc(O)c2)cc1`, the Potency was 0.309 µM (active).

On to `Cc1[nH]c(=O)c(C#N)cc1-c1ccncc1`, for which the “activity change, negative = inhibition” value was 2.29%.

For `CS(=O)(=O)c1cccc(CNc2nc(Nc3ccc4c(c3)CCC(=O)N4)ncc2C(F)(F)F)c1`, the “activity change, negative = inhibition” value was -5.38%.

Another assay concerns the target Cytochrome P450 2C9 (Homo sapiens) (UniProt P11712). Description: Cytochrome P450 family 2 subfamily C member 9 (CYP2C9) small molecule antagonists: luciferase biochemical (cell-free) qHTS assay (AID 1645842). As to conditions: P450-Glo CYP2C9 enzyme assay, luciferin luminescence; series mostly up to 57.4 µM; activity change, negative = inhibition: at the top concentration. Summed up:
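P450-Glo CYP2C9 system: proluciferin substrate with enzyme in mix containing 0.4% BSA, 10 min at room temperature, then NADPH regeneration solution added and incubated 1 h at 37C. Detection reagent stopped reaction; luminescence read after 20 min as RLU.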
Regarding `COc1cc2nccc(Oc3ccc(NC(=O)NC4CC4)c(Cl)c3)c2cc1C(N)=O`, the Potency is 12 µM (active).

Take `Cn1cnc([N+](=O)[O-])c1Sc1ncnc2nc[nH]c12`: the Potency entry is “inactive”.

With `CCCc1nn(C)c2c(=O)[nH]c(-c3cc(S(=O)(=O)N4CCN(C)CC4)ccc3OCC)nc12`, the Potency is 13.5 µM (active).

For `CC(C)(C)NCC(O)c1ccc(O)c(CO)c1` (stereo unspecified), the “activity change, negative = inhibition” value was -8.44%.

For `O=c1[nH]cnc2[nH]ncc12`, the “activity change, negative = inhibition” value was 3.12%.

Turning to `CCOc1cc(C(=O)Nc2ccc(Cl)c(-c3nc4ccccc4[nH]3)c2)cc(OCC)c1OCC`, the “activity change, negative = inhibition” value was -25.6%.

For the molecule `C#Cc1cccc(Nc2ncnc3cc(OCCOC)c(OCCOC)cc23)c1`, the “activity change, negative = inhibition” value was -26.4%.

For `S=C(NCc1ccc2c(c1)OCO2)N1CCN(c2ncnc3c2oc2ccccc23)CC1`, the Potency was 2.13 µM (active).

With `O=C1CCC(N2C(=O)c3ccccc3C2=O)C(=O)N1` (stereo unspecified), the “activity change, negative = inhibition” value is 0.579%.

Consider `COc1ccc([C@@H]2CC(=O)c3c(O)cc(O[C@@H]4O[C@H](CO[C@@H]5O[C@@H](C)[C@H](O)[C@@H](O)[C@@H]5O)[C@@H](O)[C@H](O)[C@@H]4O)cc3O2)cc1O`, for which the “activity change, negative = inhibition” value was -11.6%.

Turning to `CC(=O)Oc1ccccc1C(=O)O`, the “activity change, negative = inhibition” value is -0.403%.

In the case of `OC(CCN1CCCCC1)(c1ccccc1)C1CC2C=CC1C2` (stereo unspecified), the “activity change, negative = inhibition” value was -6.29%.

On to `Clc1ccc(Nc2nnc(Cc3ccncc3)c3ccccc23)cc1`, for which the Potency is 0.049 µM (active).

As for `CNC[C@H](O)c1cccc(O)c1`, the “activity change, negative = inhibition” value was 5.51%.

For `CCc1cncnc1N1CCN(Cc2nc3ccc(C(F)(F)F)cc3[nH]2)CC1`, the Potency is 0.477 µM (active).

As for `c1ccc([C@H]2CN3CCSC3=N2)cc1`, the Potency entry is “inactive”.

As to `O=C1CCc2cc(OCCCCc3nnnn3C3CCCCC3)ccc2N1`, the Potency is 6.17 µM (active).

With `CC(C)NCC(O)COc1ccc(COCCOC(C)C)cc1` (stereo unspecified), the “activity change, negative = inhibition” value was 8.84%.

On to `CC(C[N+](C)(C)C)OC(N)=O` (stereo unspecified), for which the “activity change, negative = inhibition” value was 2.44%.

With `CCCC(CCC)C(=O)O`, the Potency entry is “inactive”.

Turning to `CN(C)C(=O)c1ccc(S(=O)(=O)c2ccc(NC(=O)[C@@](C)(O)C(F)(F)F)c(Cl)c2)cc1`, the Potency was 6.74 µM (active).

For `N=c1nc(N2CCCCC2)cc(N)n1O`, the “activity change, negative = inhibition” value is 4.41%.

With `CCn1cc(C(=O)O)c(=O)c2cc(F)c(N3CCNC(C)C3)c(F)c21` (stereo unspecified), the “activity change, negative = inhibition” value was 4.51%.

Take `Nc1nc2c(ncn2COCCO)c(=O)[nH]1`: the “activity change, negative = inhibition” value is 5.12%.

Regarding `N[C@@H]1CONC1=O`, the “activity change, negative = inhibition” value is 10.2%.

As for `NC(=O)c1cnccn1`, the “activity change, negative = inhibition” value was 13.9%.

As to `NC(N)=NC(=O)c1nc(Cl)c(N)nc1N`, the “activity change, negative = inhibition” value was 23.6%.

Consider `NCCc1ccc(O)c(O)c1`, for which the “activity change, negative = inhibition” value was -16.4%.

Turning to `OC(CN1CCC(Cc2ccc(F)cc2)CC1)c1ccc(Cl)cc1` (stereo unspecified), the Potency result is “inactive”.

As to `C[C@]12CCC(=O)C=C1CC[C@@H]1[C@@H]2[C@@H](O)C[C@@]2(C)[C@H]1CC[C@]2(O)C(=O)CO`, the “activity change, negative = inhibition” value is -3.38%.

Turning to `Cc1ccc(N(CC2=NCCN2)c2cccc(O)c2)cc1`, the “activity change, negative = inhibition” value was 1.11%.

`Cc1[nH]c(=O)c(C#N)cc1-c1ccncc1`: the Potency is 29.9 µM (active).

As for `CS(=O)(=O)c1cccc(CNc2nc(Nc3ccc4c(c3)CCC(=O)N4)ncc2C(F)(F)F)c1`, the Potency is 0.169 µM (active).
